# Measurements taken from the supplement of paper PMC3414501.
# Structures can show the parent of a compound that is named as a salt.
# Test system: S. cerevisiae NKY1551 his4x/his4B, sporulating
# Test: HIS4 meiotic recombination assay sensitivity score (z-score vs DMSO controls); higher = stronger inhibition of sporulation/recombination, active = hit call of the paper
# Details: stock concentration (mM, diluted 1:100): 7.7;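 active = HIS4 sensitivity z-score above 5 vs DMSO controls; inactive = score 5 or below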
# Protocol: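 NIH Clinical Collection compounds were added 1:100 from stock (about 100 µM final) to S. cerevisiae. Growth: average doubling time (AvgG) over 24 h of BY4741 (wild-type) or AD1-9 (drug-efflux-pump deficient) in rich media. HIS4: the his4x/his4B heteroallelic recombination reporter strain (SK1) was sporulated 5 h with compound at 30°C, then colony density was read on -his plates after 48 h. Sensitivity score = (compound − mean of 8 DMSO controls)/SD of DMSO controls. Hit cutoffs are >2 for growth and >5 for sporulation.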
row,SMILES,HIS4 meiotic recombination assay sensitivity score
1,CCC(COC(=O)c1cc(OC)c(OC)c(OC)c1)(c1ccccc1)N(C)C (stereo not drawn) [Trimebutine maleate],-1.28 (inactive)

# Same assay, conditions: stock concentration (mM, diluted 1:100): 8.2
row,SMILES,HIS4 meiotic recombination assay sensitivity score
1,COc1ccc2c(c1)[C@]13CCCC[C@@H]1[C@H](C2)N(C)CC3 [Dextromethorphan hydrobromide],5.52 (active)

# Same assay, conditions: stock concentration (mM, diluted 1:100): 8.6
row,SMILES,HIS4 meiotic recombination assay sensitivity score
1,CCOC(=O)C1(c2ccccc2)CCN(CCC(C#N)(c2ccccc2)c2ccccc2)CC1 [Diphenoxylate],0.41 (inactive)

# Same assay, conditions: stock concentration (mM, diluted 1:100): 8.7
row,SMILES,HIS4 meiotic recombination assay sensitivity score
1,CC(=O)O[C@H]1C[C@@H]2CC[C@@H]3[C@H](CC[C@@]4(C)[C@H]3C[C@H]([N+]3(C)CCCCC3)[C@@H]4OC(C)=O)[C@@]2(C)C[C@@H]1[N+]1(C)CCCCC1 [Pancuronium],-0.44 (inactive)
2,CC(NC(C)(C)C)C(=O)c1cccc(Cl)c1 (stereo not drawn) [Bupropion hydrochloride],1.07 (inactive)

# Same assay, conditions: stock concentration (mM, diluted 1:100): 8.9
row,SMILES,HIS4 meiotic recombination assay sensitivity score
1,COc1ccc(C(CN(C)C)C2(O)CCCCC2)cc1 (stereo not drawn) [Venlafaxine hydrochloride],1 (inactive)

# Same assay, conditions: stock concentration (mM, diluted 1:100): 9.7
row,SMILES,HIS4 meiotic recombination assay sensitivity score
1,CN1CCC(c2ccc(F)cc2)C(COc2ccc3c(c2)OCO3)C1 (stereo not drawn) [Methyl paroxetine],10.7 (active)

# Same assay, conditions: stock concentration (mM, diluted 1:100): 10
row,SMILES,HIS4 meiotic recombination assay sensitivity score
1,OC1CCCCC1N1CCC(c2ccccc2)CC1 (stereo not drawn) [Vesamicol hydrochloride],-0.31 (inactive)
2,COc1ccc(CCN)cc1OC [Homoveratrylamine],-1.74 (inactive)
3,CC(C)[C@]12O[C@H]1[C@@H]1O[C@]13[C@]1(O[C@H]1C[C@H]1C4=C(CC[C@@]13C)C(=O)OC4)[C@@H]2O [Triptolide],0.28 (inactive)
4,CCN(C(C)=O)c1cccc(-c2ccnc3c(C#N)cnn23)c1 [Zaleplon],-0.58 (inactive)
5,CN1C(=O)COc2c(C(=O)NC3CN4CCC3CC4)cc(Cl)cc21 (stereo not drawn) [Azasetron],1.08 (inactive)
6,CC(C)CC(N(C)C)C1(c2ccc(Cl)cc2)CCC1 (stereo not drawn) [Sibutramine hydrochloride],0.96 (inactive)
7,CN1C(=O)CN=C(c2ccccc2)c2cc([N+](=O)[O-])ccc21 [Nimetazepam],-0.26 (inactive)
8,Oc1ccc2c3c1O[C@H]1[C@@H](O)CC[C@@]4(O)[C@@H](C2)N(CC2CCC2)CC[C@]314 [Nalbuphine],-0.56 (inactive)
9,NC(=O)C[S+]([O-])C(c1ccccc1)c1ccccc1 (stereo not drawn) [Modafinil],-0.33 (inactive)
10,CC(O)(CS(=O)(=O)c1ccc(F)cc1)C(=O)Nc1ccc(C#N)c(C(F)(F)F)c1 (stereo not drawn) [Bicalutamide],-0.62 (inactive)
11,c1cncc([C@@H]2CCCN2)c1 [Nornicotine],-1.18 (inactive)
12,O=c1c2ccccc2[se]n1-c1ccccc1 [Ebselen],-0.37 (inactive)
13,CCN(CC)CCOC(=O)C(O)(c1ccccc1)c1ccccc1 [Benactyzine hydrochloride],-0.53 (inactive)
14,COc1cc(N)c(Cl)cc1C(=O)NC1CN2CCC1CC2 (stereo not drawn) [Zacopride],-2.43 (inactive)
15,c1ccc2c(c1)Nc1ccccc1S2 [Phenothiazine],2.62 (inactive)
16,O=C1Nc2ccc(Cl)cc2C(c2ccccc2Cl)=NC1O (stereo not drawn) [Lorazepam],0.95 (inactive)
17,NC1=NC(=O)C(c2ccccc2)O1 (stereo not drawn) [Pemoline],-0.78 (inactive)
18,CC[C@]1(O)CC[C@H]2[C@@H]3CCC4=CCCC[C@@H]4[C@H]3CC[C@@]21C [Ethylestrenol],1.02 (inactive)
19,C[C@]12CC[C@H](O)CC1=CC[C@@H]1[C@@H]2CC[C@]2(C)C(=O)CC[C@@H]12 [Dehydroepiandrosterone],3.07 (inactive)
20,CNCC(O)c1ccc(O)cc1 (stereo not drawn) [Synephrine],-1.28 (inactive)
21,Cc1nnc2n1-c1ccc(Cl)cc1C(c1ccccc1)=NC2 [Alprazolam],1.57 (inactive)
22,CS(=O)(=O)Nc1ccc(Cc2noc(-c3ccc4[nH]cc(CCN)c4c3)n2)cc1,-0.76 (inactive)
23,CC[C@@H]1C=CC=CC[C@H](C)[C@@H](O)[C@@H](C)C(=O)[C@H](C)[C@@H](O)[C@H](C)C(=O)[C@H](C)[C@@H](O)[C@H](C)C=CC(=O)O[C@H]2[C@@H](C)[C@@H](CC1)O[C@@]1(CC[C@@H](C)[C@@H](C[C@H](C)O)O1)[C@@H]2C [Oligomycin c],0.21 (inactive)

# Same assay, conditions: stock concentration (mM, diluted 1:100): 10.1
row,SMILES,HIS4 meiotic recombination assay sensitivity score
1,NC(=O)OCCCc1ccccc1 [Phenprobamate],0.5 (inactive)
2,CC(NC(C)(C)C)C(=O)c1cccc(Cl)c1 (stereo not drawn) [Amfebutamone hydrochloride],-0.33 (inactive)

# Same assay, conditions: stock concentration (mM, diluted 1:100): 11.3
row,SMILES,HIS4 meiotic recombination assay sensitivity score
1,CC(C)CC(N(C)C)C1(c2ccc(Cl)cc2)CCC1 (stereo not drawn) [Sibutramine],1.61 (inactive)
